Rows were chosen to be rich in hits. Some 21% of all compounds tested hit in one or more screens of this group.
Cycloheximide cs – affects cycloheximide protein synthesis inhibition readout, counter-screen | cell reporter, cycloheximide protein synthesis inhibition counterscreen | max response, % | 12% of 300,000 active | AID 2314; in the data active = max response mostly above about 13%, no sharp cut-off; inactive = mostly below about 14%; note: read at 38.3 µM for the half of the compounds with a filed dose; 0% is about no effect
Pf growth 48h – P. falciparum growth inhibition at 48 hours (one generation). Potency, µM (doses to about 28.7 µM), for inactives: top-dose activity change, negative = inhibition, hits mostly inhibitors. 5.9% of 310,000 active. AID 504832. P. falciparum luciferase growth in erythrocytes, 48 h; active = well fitted inhibition curve with a large enough effect; inconclusive = small, poorly fitted or top-dose-only effect, or another doubt; inactive = no such curve, though single readings can be large or run the other way; note: potency is the fitted concentration of half-maximal effect; % is set by controls: 0 for no effect and ±100 for the full control effect
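In quantitative HTS format, infected erythrocytes bearing luciferase-reporter parasites were treated for a single generation at 37 C. Luminescence after adding detection reagent served as the growth measure.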
NS1 function inh – blocks influenza NS1 protein function; Potency, µM (doses to about 46.1 µM), for the others: at the highest dose activity, positive = more growth; 0.4% of 270,000 active; note: potency is the fitted concentration of half-maximal effect; actives are rising curves; nearly all actives have a fitted effect of over 50% in size
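Growth recovery, yeast-based: influenza A NS1 expressed in S. cerevisiae causes slow growth, and suppressors are detected by OD600. The parent strain without NS1 is used as positive control.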
SARS PLpro yeast – inhibitors of SARS-CoV papain-like protease in yeast | S. cerevisiae expressing SARS-CoV PLpro, growth rescue | Potency, µM (series often up to 32.9 µM), for the others: at the top dose activity, positive = growth rescue, usual class: activators | 0.19% of 330,000 active; note: potency is the fitted concentration of half-maximal effect; 0% is about no effect; nearly all actives have a fitted effect of over 55% in size
Shiga inhibitor – Shiga toxin inhibition; AID 2315; Vero cells, Shiga toxin protein synthesis inhibition reporter; inhibition, % at 38.7 µM; 9.2% of 290,000 active; in the data active = inhibition mostly above about 28%, no sharp cut-off; inactive = mostly below about 43%; note: 0% is about no effect
Pf growth 96h – P. falciparum growth inhibition at 96 hour, primary screen for plastid delayed-death inhibitors | Potency, µM (series often up to 28.7 µM), without a hit: top-dose activity change, negative = inhibition, hits mostly inhibitors | P. falciparum luciferase reporter growth, 96 h | AID 504834 | 6.9% of 320,000 active; active = well fitted inhibition curve with a large enough effect; inconclusive = small, poorly fitted or top-dose-only effect, or another doubt; inactive = no such curve, though single readings can be large or run the other way; note: potency is the fitted concentration of half-maximal effect; % is set by controls: 0 for no effect and ±100 for the full control effect
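Plates of compound plus infected erythrocytes (2% hematocrit, 0.05% parasitemia final) incubate 96 hours, 37 C, 5% CO2. Detection reagent added; reduced luminescence from the parasites' luciferase reporter flags inhibition.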
Active calls of the source: *. Unless noted, calls come from the whole dose curve.

What do the screens show for `CCCC(=O)NNC(=O)CC(=O)Nc1ccccc1C(=O)O`?
Cycloheximide cs: -1.7; Pf growth 48h: 46.8%; NS1 function inh: 9.3%; SARS PLpro yeast: -0.5%; Shiga inhibitor: -13.2; Pf growth 96h: 55.0%

Results for COc1ccc(-c2nnc(CSc3nnc(-c4ccncc4)n3C3CCCCC3)o2)cc1OC ?
Cycloheximide cs: 5.4; Pf growth 48h: inconclusive; NS1 function inh: -9.0%; SARS PLpro yeast: -3.9%; Shiga inhibitor: -12.9; Pf growth 96h: 9.28µM*

How did COc1cccc(OCc2cc(C(=O)N(C)C3CCOCC3)no2)c1 do in these assays?
Cycloheximide cs: 4.5; Pf growth 48h: 28.6%; NS1 function inh: -1.1%; SARS PLpro yeast: 0.9%; Shiga inhibitor: 19.5; Pf growth 96h: -26.1%

What do the screens show for `NS(=O)(=O)c1ccc(NC(=O)COC(=O)c2ncc(Cl)c(Cl)c2Cl)cc1`?
SARS PLpro yeast: -2.4%

How did CC(C)N1CCc2c(sc(NC(=O)c3nc4ccccc4s3)c2C(N)=O)C1 do in these assays?
Cycloheximide cs: 17.8; Pf growth 48h: -18.5%; SARS PLpro yeast: -1.3%; Shiga inhibitor: 47.4; Pf growth 96h: 56.1%

What do the screens show for `Cc1c(CC(=O)N2CCC(C(N)=O)CC2)c(=O)oc2cc3c(cc12)CCC1(CCCCC1)O3`?
Cycloheximide cs: -1.5; Pf growth 48h: -20.0%; NS1 function inh: -19.3%; SARS PLpro yeast: 1.7%; Shiga inhibitor: -3.0; Pf growth 96h: 29.3%

What do the screens show for `CCOC(=O)Cc1csc(NC(=O)c2cc(C)c(C)s2)n1`?
Pf growth 48h: 28.6%; SARS PLpro yeast: -9.9%; Pf growth 96h: 36.3%

How did COCCCNC(=S)N1CCN(c2nc3ccccc3s2)CC1 do in these assays?
Cycloheximide cs: 13.7*; Pf growth 48h: -7.0%; NS1 function inh: -12.3%; SARS PLpro yeast: -0.4%; Shiga inhibitor: 20.6; Pf growth 96h: -2.3%

What do the screens show for `O=C(Nc1c(C(=O)N2CCOCC2)oc2ccccc12)c1ccccc1Cl`?
Cycloheximide cs: 7.1; Pf growth 48h: -7.0%; NS1 function inh: -22.0%; SARS PLpro yeast: 0.0%; Shiga inhibitor: 15.9; Pf growth 96h: -1.5%

What do the screens show for `COc1ccccc1C(=O)NC(=O)COC(=O)CNC(=O)c1ccc(Cl)cc1Cl`?
Pf growth 48h: 5.1%; SARS PLpro yeast: -1.4%; Pf growth 96h: 25.6%

What do the screens show for `CCOC(=O)/C(=N\Nc1ccc(Br)cc1)N1CC(C)OC(C)C1` (stereo not drawn)?
Cycloheximide cs: -3.9; Pf growth 48h: inconclusive; NS1 function inh: -129.1%; SARS PLpro yeast: -13.0%; Shiga inhibitor: -4.9; Pf growth 96h: 2.6%

How did COc1ccc2nc3oc(C(=O)N4CCC(C(N)=O)CC4)cc3cc2c1 do in these assays?
Cycloheximide cs: 11.3; Pf growth 48h: 11.7µM*; NS1 function inh: -4.6%; SARS PLpro yeast: 4.5%; Shiga inhibitor: 33.5; Pf growth 96h: -60.9%

How did O=C(CNC(=O)c1ccc(Cl)cc1)c1ccc(Br)cc1 do in these assays?
Cycloheximide cs: 7.8; NS1 function inh: -1.4%; SARS PLpro yeast: -2.1%; Shiga inhibitor: 13.6; Pf growth 96h: 12.0%

How did Cc1cc[n+](-c2nc3ccccc3nc2[N-]S(=O)(=O)c2ccccc2)cc1 do in these assays?
Cycloheximide cs: -0.7; Pf growth 48h: 8.7%; NS1 function inh: 8.2%; SARS PLpro yeast: 17.7%; Shiga inhibitor: 30.5; Pf growth 96h: -10.7%

What do the screens show for `CCc1cccc(CC)c1-n1c(SCc2cc(=O)n3ccsc3n2)nnc1-c1cccnc1`?
Cycloheximide cs: -3.4; Pf growth 48h: 14.7µM*; NS1 function inh: -4.3%; SARS PLpro yeast: 5.4%; Shiga inhibitor: -20.3; Pf growth 96h: 10.4µM*

How did O=C(Nc1ccc(NC(=O)c2cccs2)cc1)c1cccnc1 do in these assays?
Cycloheximide cs: 2.3; Pf growth 48h: 6.9%; SARS PLpro yeast: 0.1%; Shiga inhibitor: -2.4; Pf growth 96h: 20.4%

Results for COCCNC(=O)C1(C(F)(F)F)C/C(=C/CCO)CCCO1 (stereo not drawn) ?
Cycloheximide cs: 8.7; Shiga inhibitor: 2.5

Results for COc1ccc(S(=O)(=O)NCC(=O)N(CC(=O)NCc2ccco2)Cc2ccc(F)cc2)cc1 ?
Cycloheximide cs: -3.6; Pf growth 48h: -7.9%; NS1 function inh: -1.5%; SARS PLpro yeast: -0.3%; Shiga inhibitor: -3.1; Pf growth 96h: inconclusive

What do the screens show for `COc1ccccc1CNC(=O)C(=O)c1cn(CC(=O)N2CCCC2)c2ccccc12`?
Cycloheximide cs: 19.6*; Pf growth 48h: inconclusive; NS1 function inh: 0.1%; SARS PLpro yeast: -1.3%; Shiga inhibitor: 62.0*; Pf growth 96h: inconclusive

What do the screens show for `Cc1ccc(C(=O)NC2=NCCS2)cc1Cl`?
Cycloheximide cs: 37.6*; Pf growth 48h: 119.1%; NS1 function inh: -24.0%; SARS PLpro yeast: -7.3%; Shiga inhibitor: 44.5*; Pf growth 96h: 5.1%

What do the screens show for `Cc1nnsc1C(=O)N1CCCC(Nc2ccc(F)c(F)c2)C1` (stereo not drawn)?
Cycloheximide cs: 8.4; Pf growth 48h: -5.6%; NS1 function inh: 11.8%; SARS PLpro yeast: -4.6%; Shiga inhibitor: 2.1; Pf growth 96h: 18.6%

Results for c1ccc2c(c1)ccc1ncccc12 ?
Cycloheximide cs: 6.3; Pf growth 48h: 23.9%; SARS PLpro yeast: 1.9%; Shiga inhibitor: 7.7; Pf growth 96h: 35.5%

Results for Cc1ccc(N(C(=O)CNC(=O)c2ccco2)C(C(=O)NC2CCCCC2)c2cccnc2)cc1 (stereo not drawn) ?
Cycloheximide cs: -1.9; Pf growth 48h: -10.8%; NS1 function inh: 10.7%; SARS PLpro yeast: 0.5%; Shiga inhibitor: -5.7; Pf growth 96h: inconclusive

How did Cn1c(SCC(=O)NC(=O)Nc2ccccc2)nnc1-c1ccncc1 do in these assays?
Cycloheximide cs: -0.3; Pf growth 48h: 6.7%; NS1 function inh: 1.1%; SARS PLpro yeast: 1.0%; Shiga inhibitor: -3.5; Pf growth 96h: -0.4%

Results for CN(C)S(=O)(=O)c1cccc(C(=O)N=C2N=C3C=CC(Cl)=CN3Cc3ccccc32)c1 ?
Cycloheximide cs: 53.0*; Pf growth 48h: inconclusive; NS1 function inh: 2.7%; SARS PLpro yeast: -1.7%; Shiga inhibitor: 130.2*; Pf growth 96h: inconclusive

What do the screens show for `O=C(CC(c1ccccc1)C1CCCCC1=O)c1ccco1` (stereo not drawn)?
Cycloheximide cs: 37.7*; Pf growth 48h: 33.2%; NS1 function inh: -2.8%; SARS PLpro yeast: 22.7%; Shiga inhibitor: 62.9*; Pf growth 96h: -28.3%

How did Clc1ccc(C2=NNC(=NCc3ccccc3)SC2)cc1 do in these assays?
Cycloheximide cs: 20.2; Pf growth 48h: inconclusive; SARS PLpro yeast: -1.7%; Shiga inhibitor: 73.8*; Pf growth 96h: inconclusive

What do the screens show for `CCN(CC)C(=O)CNC(=O)c1nn(-c2ccc(OC)c(Cl)c2)c(=O)c2ccccc12`?
Cycloheximide cs: -1.2; Pf growth 48h: 4.15µM*; NS1 function inh: 10.1%; SARS PLpro yeast: -1.2%; Shiga inhibitor: 2.7; Pf growth 96h: -21.0%
